In PubChem BioAssay AID624330 (Southern Research Specialized Biocontainment Screening …, 2012):
The whole screen tested about 340,000 compounds, of which about 2,100 (0.62%) were called active.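 How the source made its calls: active means first-screen hits whose inhibition reached a set limit at any dose in the follow-up dose series; inconclusive means inhibition above the set first-screen limit but never retested; inactive means the rest.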 A selection follows. Entries with a potency or affinity are not part of this list.

The compounds below were run against Rac GTPase-activating protein 1 (Homo sapiens) (UniProt Q9H0H5) (assay: MgcRacGAP GTPase-activating activity inhibitors, confirmation, biochemical, ADP Hunter fluorescence, primary and confirmatory (AID 624330;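 further: fluorescence reports GDP produced by GAP-driven GTP hydrolysis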)). Conditions: MgcRacGAP-stimulated Rac1 GTP hydrolysis, at 30 µM, stronger effect = higher value, GST-tagged Rac1 F28L mutant substrate.
Sequence of Rac GTPase-activating protein 1 (Homo sapiens) (Q9H0H5 whole entry, looked up): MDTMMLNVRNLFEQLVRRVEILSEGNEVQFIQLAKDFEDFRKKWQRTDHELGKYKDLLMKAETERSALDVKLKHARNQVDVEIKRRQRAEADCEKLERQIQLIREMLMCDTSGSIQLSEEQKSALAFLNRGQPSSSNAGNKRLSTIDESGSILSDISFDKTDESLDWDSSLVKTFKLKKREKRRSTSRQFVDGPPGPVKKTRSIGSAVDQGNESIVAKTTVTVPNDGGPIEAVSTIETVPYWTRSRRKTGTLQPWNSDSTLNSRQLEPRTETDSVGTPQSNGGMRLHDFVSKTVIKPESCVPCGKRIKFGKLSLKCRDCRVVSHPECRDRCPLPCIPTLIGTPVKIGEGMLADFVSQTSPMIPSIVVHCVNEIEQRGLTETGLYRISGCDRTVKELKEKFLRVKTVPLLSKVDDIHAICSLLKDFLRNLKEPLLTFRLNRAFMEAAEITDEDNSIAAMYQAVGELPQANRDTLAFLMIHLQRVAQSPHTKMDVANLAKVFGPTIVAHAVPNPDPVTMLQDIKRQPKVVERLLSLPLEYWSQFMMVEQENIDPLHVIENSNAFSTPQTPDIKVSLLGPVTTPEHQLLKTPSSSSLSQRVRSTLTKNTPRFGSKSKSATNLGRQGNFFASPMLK

inhibition, inactive:
CCc1cc(=O)oc2c(C)c(OCC(=O)NCCCn3ccnc3)ccc12 5.6%
O=C(C[C@@H]1C[C@@H]2c3cc(NS(=O)(=O)c4ccc(F)cc4)ccc3O[C@@H]2[C@@H](CO)O1)NC1CCCCC1 7.42%
O=C(NCc1cccs1)c1nc2ncccn2n1 10.9%
CSc1cccc(NC(=S)N(CCC(C)C)C2CCN(C(C)C)CC2)c1 1.15%
COc1ccccc1-c1ccc(Nc2ccc(C(=O)N3CCOCC3)cc2)nn1 2.87%
CC(=O)c1ccc(Nc2ccc(-c3ccccc3C)nn2)cc1 2.32%
O=C(NCc1ccncc1)C(=O)N/N=C/c1cccnc1 -4.63%
O=P(Cc1ccccc1O)(c1ccccc1)c1ccccc1 3.4%
Cc1ccc(O)c(CN(C)Cc2cc(C)ccc2O)c1 -9.02%
COc1ccc(S(=O)(=O)NC(C)C(=O)Nc2cccc(C(C)=O)c2)cc1 (stereo not drawn) 8.82%
CCN(CC)CCn1c2ccccc2c2nc3ccccc3nc21 11.3%
CCc1cc2c(=O)c(-c3nc4ccccc4n3C)c(C)oc2c(CN(CC)CC)c1O 8.27%
O=C(c1cccnc1)N1CCN(S(=O)(=O)c2ccc(S(=O)(=O)N3CCCC3)cc2)CC1 2.14%
CCc1ccc(N(CC(=O)Nc2ccc(OC)cc2OC)S(C)(=O)=O)cc1 6.83%
Cc1cc(N2C(=O)C3C4CCC(C4)C3C2=O)no1 (stereo not drawn) -3.98%
O=C(CCCc1cccs1)N1CCN(S(=O)(=O)c2ccccc2Br)CC1 8.03%
CC(=O)NC(NC(=S)Nc1ccc(N=Nc2ccccc2)cc1)C(Cl)(Cl)Cl (stereo not drawn) 7.33%
COC(=O)c1ccc(OC(=O)C2CC(=O)N(c3cccc(C)c3)C2)cc1 (stereo not drawn) -2.41%
COc1cccc(N2CC(NC(=O)c3ccc4ccccc4c3)CC2=O)c1 (stereo not drawn) 6.5%
COc1ccc(N2CC(C(=O)OCC(=O)c3ccc(C)cc3)CC2=O)cc1 (stereo not drawn) -1.09%
COC(=O)C1CC(=O)N(c2ccc(C)cc2)C1 (stereo not drawn) 1.9%
O=C(COC(=O)c1ccccc1Cl)NCc1ccco1 6.58%
CC(C)=CCN1CCN(CCCn2cccn2)CC1CCO (stereo not drawn) 0.56%
CC(=O)Nc1ccc(S(=O)(=O)Nc2nccc(/C=C/c3ccc(Cl)cc3)n2)cc1 -0.65%
COCC1CCN(C(=O)c2cc(COc3ccc(OC)cc3Cl)on2)C1 (stereo not drawn) 10.9%
COC(=O)C1(Cc2ccc(O)cc2)OC(=O)C(O)=C1c1ccc(O)cc1 (stereo not drawn) 16.3%
Cc1ccc(S(=O)(=O)c2ccc(C)cc2)cc1 5.53%
CC(=O)Nc1ccc(S(=O)(=O)c2ccc(C)cc2)cc1 10.7%
COc1cc(C(=O)NCCC(=O)N2CCC3(CC2)NCCc2[nH]cnc23)cc(OC)c1OC 1.24%
CCC1CCCCN1C(=S)NC(=O)c1ccc(F)c(S(=O)(=O)N2CCOCC2)c1 (stereo not drawn) 0.38%
Cc1nc(CC(=O)c2ccc(O)cc2O)cs1 -0.73%
Cc1nc(C/C(=N\Nc2ccccc2)c2ccc(O)cc2O)cs1 10.9%
O=C(Cc1cscn1)c1ccc(O)cc1O 0.47%
Oc1ccc(/C(Cc2ccccn2)=N\Nc2ccccc2)c(O)c1 13.1%
C#CCOCCOCCOCCNc1nc(N2CCN(C(=O)CCCCCCCCCCNC(=O)[C@@H](CCC(=O)O)n3cc(CCCCCN)nn3)CC2)nc(N2CCN(C(=O)CCCCCCCCCCNC(=O)[C@@H](CCC(=O)O)n3cc(CCCCCN)nn3)CC2)n1 0.63%
CCn1c(C)nc2c(C)[n+](CC(=O)c3ccc(Br)cc3)ccc21 8.56%
CSc1nnc2ccc(-c3ccccn3)nn12 -3.72%
COc1ccc(NC2CCCN(C(=O)c3cccc(C)n3)C2)cc1OC (stereo not drawn) 26.1%
Oc1cccc(/C=N/Nc2ncnc3c2ncn3Cc2ccccc2)c1 15.2%
COc1cccc(/C=N/Nc2ncnc3c2ncn3Cc2ccccc2)c1O 7.53%
COc1cccc(C2C(C(=O)c3cccs3)=C(O)C(=O)N2CCN2CCOCC2)c1OC (stereo not drawn) 10.9%
Cc1cn([C@H]2C[C@H](O)[C@@H](CNCc3ccccc3)O2)c(=O)[nH]c1=O 7%
O=c1ccn([C@@H]2O[C@H](CNCC3=Cc4cc(O)ccc4OC3)[C@@H](O)[C@H]2O)c(=O)[nH]1 20%
COC(=O)c1ccc(CNC(=O)C2CCC(=O)N(CCc3ccccc3)C2)cc1 (stereo not drawn) 6.06%
Cn1c(=O)c([N+](=O)[O-])c(NCc2ccccc2Cl)c2ccccc21 8.45%
CN(C)c1ccc(/C=c2\sc3n(c2=O)CCCN=3)cc1 9.18%
O=c1/c(=C\c2ccc(F)cc2)sc2n1CCCN=2 -5.16%
O=c1/c(=C\c2ccc3c(c2)OCO3)sc2n1CCCN=2 8.3%
O=c1/c(=C/c2ccc([N+](=O)[O-])cc2)sc2n1CCCN=2 9.61%
COc1ccc(CCNS(=O)(=O)c2cn(C)c(=O)n(C)c2=O)cc1OC -1.5%
CCc1ccccc1NC(=O)NCc1ccccn1 7.56%
Cc1ccc(C)c2c1cc(C)c1nnc(SCC(=O)Nc3nc4c(s3)CCCC4)n12 6.82%
CCOC(=O)CC1=NN(c2ccccc2)C(=O)/C1=C\c1ccc(N(C)C)cc1 12%
CN(C)c1ccc(/C=C2\CCCc3c2nc2ccccc2c3C(=O)O)cc1 28.8%
CN(C)c1ccc(/C=C2\CCCCC2=O)cc1 22%
CN(C)c1ccc(/C=C2\SC(=O)N(CC(O)Cn3c4ccccc4c4ccccc43)C2=O)cc1 (stereo not drawn) 9.97%
CN(C)c1ccc(/C=C/c2nc3ccccc3c(=O)n2-c2ccc(C(=O)O)cc2)cc1 21.8%
CCOC(=O)C1=NN(c2ccccc2)C(=O)/C1=C\c1ccc(N(C)C)cc1 14.6%
CC(=O)N1/C(=C/c2ccc(N(C)C)cc2)C(=O)c2ccccc21 10.6%
CC1=NN(c2cccc(F)c2)C(=O)/C1=C/c1ccc(N(C)C)cc1 4.18%
Cc1ccc(/C=C/C(=O)OCC(=O)NCCN2C(=O)CSC2=O)o1 5.03%
Cc1nc(CNC(=O)C2CCC(=O)N(CCc3ccc(Cl)cc3)C2)sc1C (stereo not drawn) 10.8%
COc1cc(/C=N/Nc2nc(Nc3ccccc3)nc(N3CCOCC3)n2)ccc1OC(=O)c1ccco1 8.66%
CN(C)c1ccc(-c2n(C)c3ccccc3[n+]2C)cc1 3.74%
CN(c1ccc(Cl)cc1)c1cc(=O)n(C)c2ccccc12 -1.02%
O=C(Nc1ccc([N+](=O)[O-])cc1)c1cccc([N+](=O)[O-])c1 16.6%
Cc1ccc(NC(=O)c2cccc(Oc3ccc([N+](=O)[O-])cc3)c2)c(C(=O)O)c1 7.38%
Cc1cc(NC(=O)CN2C(=O)NC(C)(CC(C)C)C2=O)no1 (stereo not drawn) 3.59%
COc1ccc(C(=O)O)cc1NC(=S)NC(=O)/C=C/c1ccc(C(C)C)cc1 14.7%
CCOC(CN=c1nc(N(C)C)ss1)OCC 30.1%
COC(=O)c1cc(=O)n(Cc2cccs2)c(=NCc2cccs2)s1 3.47%
Cc1cc(C2(O)C(=O)Nc3ccccc32)ccc1F (stereo not drawn) -6.52%
COc1cccc(-c2cc(C(F)(F)F)n3nc(C(=O)Nc4c(C)n(C)n(-c5ccccc5)c4=O)cc3n2)c1 7.24%
O=C(Nc1ccccc1Cl)Nc1ccccc1Cl 10.3%
O=C(Nc1ccccc1Cl)c1ccc(C(=O)Nc2ccccc2Cl)cc1 3.72%
Cc1n[nH]c(C)c1N1C(=O)c2cccc3cc(Br)cc(c23)C1=O 15.9%
O=C(N/N=C/c1ccc(F)cc1)c1ccccc1 5.65%
O=C(N/N=C/c1ccccc1)c1ccc(-c2ccccc2)cc1 5.75%
O=C(NCc1ccccc1)C1Cc2ccccc2CN1C(=O)c1ccco1 (stereo not drawn) 6.98%
COc1cc(/C=N/O)cc(Br)c1OCc1ccc(Cl)cc1 0.88%
CCCCN(C(=O)Cn1nnc2ccccc21)C(C(=O)NCCOC)c1cccs1 (stereo not drawn) 9.34%
O=C(O)c1ccccc1Nc1ccc([N+](=O)[O-])c2nonc12 5.2%
O=[N+]([O-])c1ccc(O)c2cccnc12 5.34%
CS(=O)(=O)c1ccc(C(=O)Nc2ccc(S(=O)(=O)N3CCCCC3)cc2)cc1 3.97%
O=c1[nH]c2cc([N+](=O)[O-])ccc2c2ccccc12 2.35%
Nc1nc2ccc([N+](=O)[O-])cc2[nH]1 0.04%
O=C1N(C2CCCC2)C[C@@H]2C[C@@H](c3cn[nH]c3-c3ccc(Cl)cc3)N3CCC[C@@]123 7.84%
COc1ccc(CN2C3CCC2CC(NC(=O)c2cc(OC)c(OC)c(OC)c2)C3)cc1 (stereo not drawn) 9.16%
Cc1ccc(S(=O)(=O)N(C)CC(=O)Nc2ncccc2C)cc1 -0.45%
CCCNC(=S)N1CC2(C)CN(C(=O)C(=O)OC)CC(C)(C1)C2=O 2.02%
CC(=O)N(c1ccccc1)c1nnc(-c2cnc(C)cn2)s1 -6.48%
CC(=O)Oc1ccc2c3c(c(=O)oc2c1C)CCCC3 4.5%
Cc1c(O)ccc2c3c(c(=O)oc12)CCC(C)C3 (stereo not drawn) 29.3%
